Screen size: about 5,500 compounds; about 2,000 (36%) were called active. Roughly 18% stayed inconclusive and do not appear here. No stated cut-off is given here; in the data, active means normalized growth mostly below about 0.91 (no sharp cut-off); inconclusive means no clear call, values can overlap the other calls; inactive means mostly above about 0.92. The list shows a part of the results.
Experiment: chemical genetic growth profiling, strain panel (AID 1159580);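 further: tested at 20 µM; growth read once vehicle control cultures reached saturation at 30 °C; 1 = growth at the plate median or of vehicle wells; lower values mean less growth of the strain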
Conditions: S. cerevisiae deletion strains, growth OD
[1] = locus YDL101C, strain DUN1, active compounds read low
[2] = locus YHR030C, strain SLT2, active compounds read low

Measured: normalized growth

Cc1nc([N+](=O)[O-])cn1CC(=O)c1ccc(Cl)cc1
active: locus YGR092W, strain DBF2, active compounds read low 0.416 | [2] 0.189 | locus YLR113W, strain HOG1, active compounds read low 0.539
inactive: locus YAR019C, strain CDC15, active compounds read low 0.973 | locus YBL105C, strain PKC1, active compounds read low 0.97 | locus YBR135W, strain CKS1, active compounds read low 0.982 | locus YBR136W, strain MEC1, active compounds read low 0.973 | locus YBR160W, strain CDC28, active compounds read low 0.984 | locus YDL017W, strain CDC7, active compounds read low 0.981 | locus YDL028C, strain MPS1, active compounds read low 0.969 | [1] 0.978 | locus YDL108W, strain KIN28, active compounds read low 0.963 | locus YDL132W, strain cdc53, active compounds read low 0.976 | locus YDL214C, strain PRR2, active compounds read low 0.927 | locus YDR052C, strain DBF4, active compounds read low 0.964 | locus YDR054C, strain cdc34, active compounds read low 0.973 | locus YDR226W, strain ADK1, active compounds read low 0.972 | locus YDR477W, strain SNF1, active compounds read low 0.938 | locus YER123W, strain YCK3, active compounds read low 0.782 | locus YER133W, strain GLC7, active compounds read low 0.94 | locus YFL009W, strain cdc4, active compounds read low 0.982 | locus YFL029C, strain CAK1, active compounds read low 0.971 | locus YFR003C, strain YPI1, active compounds read low 0.979 | locus YFR019W, strain FAB1, active compounds read low 0.901 | locus YFR028C, strain CDC14, active compounds read low 0.98 | locus YGR040W, strain KSS1, active compounds read low 0.94 | locus YGR052W, strain FMP48, active compounds read low 1.03 | locus YHR079C, strain IRE1, active compounds read low 1.05 | locus YHR082C, strain KSP1, active compounds read low 1.04 | locus YHR205W, strain SCH9, active compounds read low 0.964 | locus YIL147C, strain SLN1, active compounds read low 0.96 | locus YJL095W, strain BCK1, active compounds read low 1.02 | locus YJL128C, strain PBS2, active compounds read low 0.906 | locus YJL157C, strain FAR1, active compounds read low 0.922 | locus YJR016C, strain ILV3, active compounds read low 0.97 | locus YJR066W, strain TOR1 (second series), active compounds read low 0.898 | locus YJR066W, strain TOR1, active compounds read low 1.04 | locus YKL048C, strain ELM1, active compounds read low 0.966 | locus YKL067W, strain YNK1, active compounds read low 0.947 | locus YKL101W, strain HSL1, active compounds read low 0.954 | locus YKL193C, strain SDS22, active compounds read low 0.969 | locus YKL203C, strain TOR2, active compounds read low 1.02 | locus YLR133W, strain CKI1, active compounds read low 0.962 | locus YLR403W, strain SFP1, active compounds read low 0.941 | locus YML070W, strain DAK1, active compounds read low 0.904 | locus YMR001C, strain CDC5, active compounds read low 0.976 | locus YMR205C, strain PFK2 (second series), active compounds read low 0.966 | locus YMR277W, strain FCP1, active compounds read low 0.964 | locus YNL006W, strain LST8, active compounds read low 0.983 | locus YNL020C, strain ARK1, active compounds read low 0.959 | locus YNL161W, strain CBK1, active compounds read low 0.971 | locus YNL183C, strain NPR1, active compounds read low 1 | locus YNL207W, strain RIO2, active compounds read low 0.965 | locus YNL222W, strain SSU72, active compounds read low 0.977 | locus YNL307C, strain MCK1 (second series), active compounds read low 0.967 | locus YOL078W, strain AVO1, active compounds read low 0.969 | locus YOL136C, strain PFK27, active compounds read low 0.927 | locus YOR061W, strain CKA2, active compounds read low 0.94 | locus YOR119C, strain RIO1, active compounds read low 0.985 | locus YOR231W, strain MKK1, active compounds read low 1 | locus YOR329C, strain SCD5, active compounds read low 0.977 | locus YPL031C, strain PHO85, active compounds read low 0.949 | locus YPL153C, strain RAD53, active compounds read low 0.916 | locus YPL204W, strain HRR25, active compounds read low 0.921 | locus YPL209C, strain IPL1, active compounds read low 0.984 | locus YPL256C, strain CLN2, active compounds read low 1.01 | locus YPR025C, strain CCL1, active compounds read low 0.985 | locus YPR106W, strain ISR1, active compounds read low 0.982 | locus YPR111W, strain DBF20, active compounds read low 0.989 | strain NNK1, active compounds read low 0.979 | strain TSCII, active compounds read low 0.969

CCn1cc([N+](=O)[O-])nc1C
inactive: locus YAL013W, strain DEP1, active compounds read low 1 | locus YBR229C, strain ROT2, active compounds read low 1.02 | [1] 1.03 | locus YDR150W, strain NUM1, active compounds read low 1.03 | locus YEL061C, strain CIN8, active compounds read low 0.981 | locus YGR078C, strain PAC10, active compounds read low 1.02 | [2] 1.05 | locus YHR087W, strain rtc3, active compounds read low 0.975 | locus YJR043C, strain POL32, active compounds read low 1.06 | locus YJR075W, strain HOC1, active compounds read low 1 | locus YKL190W, strain CNB1, active compounds read low 1 | locus YLR039C, strain RIC1, active compounds read low 0.987 | locus YLR058C, strain SHM2 (second series), active compounds read low 0.998 | locus YLR085C, strain ARP6, active compounds read low 0.982 | locus YLR262C, strain YPT6, active compounds read low 0.979 | locus YML094W, strain GIM5, active compounds read low 0.968 | locus YMR219W, strain ESC1, active compounds read low 0.983 | locus YMR263W, strain SAP30, active compounds read low 1.01 | locus YNL128W, strain TEP1, active compounds read low 1.02 | locus YNL153C, strain GIM3, active compounds read low 1.02 | locus YNL298W, strain CLA4 (second series), active compounds read low 1 | locus YNL322C, strain KRE1, active compounds read low 0.997 | locus YNR030W, strain Alg12, active compounds read low 0.976 | locus YPL055C, strain LGE1, active compounds read low 1.01 | locus YPL241C, strain CIN2, active compounds read low 1.02 | locus YPR135W, strain CTF4, active compounds read low 1.05

Source: PubChem BioAssay AID1159580 (chemical genetic matrix, 2015)
